PubChem BioAssay (NCATS)
Values joined by “and” are separate entries in the source; they are usually repeats but may differ in a detail not shown here. Equal entries are not always repeated. Values without a mark were called inactive. Records with an inconclusive call do not appear. Entries that show only a call come without a potency. Active and inactive are the calls of the source. Unless noted, calls follow the shape of the dose curve; as a rule, active = well fitted curve in the direction sought with a large enough effect; inconclusive = small, poorly fitted or top-dose-only effect, or another doubt; inactive = no such curve, though single readings can be large; an effect the other way counts as inactive or inconclusive.

What was measured:
[1] = Cell Viability - NIH 3T3 (AID 541); also: nearly all actives have a fitted effect of over 25% in size
In short: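 Luminescent ATP signal (CellTiter-Glo) served as the viability read-out after NIH 3T3 cells were exposed to compounds over a concentration range for 40 hr at 37 °C. Hill-equation modelling of concentration-response data gave AC50.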

[2] = Cell Viability - HUV-EC-C (AID 542); also: nearly all actives have a fitted effect of over 35% in size
In short: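 qHTS cytotoxicity: HUV-EC-C, 1000 cells/well, 5 hr settle, compound 40 hr 37 °C, CellTiter-Glo, luminescence. AC50 via Hill equation.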

[3] = Cell Viability - Mesenchymal (AID 546);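 also: cells exposed to compound for 40 hours before reading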
In short: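 Normal human renal glomerulus-derived kidney mesenchymal cells, 1000 per well in complete medium, were treated with compounds for 40 hr at 37 °C. Viability was read as intracellular ATP by CellTiter-Glo luminescence; AC50 values came from Hill-equation fits of qHTS concentration-response data.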

[4] = Cellular Toxicity (caspase-3) HepG2 (AID 654);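 also: cells exposed to compound for 16 hours before reading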
In short: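 Cells plated 5 hr at 37 °C, compound added, incubated 16 hr at 37 °C. Caspase-Glo 3/7 reagent followed, 20 min at room temperature, then luminescence read. Activation scored as signal increase; AC50 from Hill fit.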

[5] = Cellular Toxicity (caspase-3) Jurkat (AID 655);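 also: cells exposed to compound for 16 h at 37 °C before reading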
In short: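 Jurkat cells (5000/well) in complete medium were treated with compounds for 16 hr at 37 °C, then Caspase-Glo 3/7 luminescence was read after 20 min at room temperature. Data normalized to DMSO (basal) and 100 uM tamoxifen (100%); AC50 from Hill fit.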

[6] = Cellular Toxicity (caspase-3) HUV-EC-C (AID 656)
In short: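 HUV-EC-C endothelial cells, 1000/well, were pre-incubated 5 hr at 37°C, then exposed to compounds for 16 hr at 37°C. Caspase-Glo 3/7 luminescence was read after 20 min at room temperature. AC50 came from Hill fits, normalized to DMSO and 100 uM tamoxifen.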

[7] = Cellular Toxicity (caspase-3) SHSY5Y (AID 657)
In short: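 SH-SY5Y human neuroblastoma cells (1500/well) were treated with compounds for 16 h at 37 °C, then Caspase-Glo 3/7 luminescence was read after 1 h at room temperature. Data normalized to DMSO and 10 uM staurosporine; AC50 from Hill fits.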

[8] = Cellular Toxicity (caspase-3) BJ (AID 658)
In short: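 Luminescent aminoluciferin-substrate cleavage reports caspase 3/7 activity in normal human BJ fibroblasts after 16 hr compound exposure at 37 °C. Normalized to DMSO (basal) and 10 uM staurosporine (100%); AC50 from Hill fit of concentration-response.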

[9] = Cellular Toxicity (caspase-3) MRC-5 (AID 659)
In short: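 Luminescence from caspase-cleaved aminoluciferin substrate (Caspase-Glo 3/7, 1 hr RT) reports caspase 3/7 activity in MRC-5 lung fibroblasts after 16 hr compound exposure. Normalized to DMSO basal and 10 uM staurosporine as 100%; AC50 from Hill fits.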

[10] = Cellular Toxicity (caspase-3) Mesangial (AID 660);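 also: combined caspase 3 and 7 activity read by Caspase-Glo luminescence; cells exposed to compound for 16 h before the caspase read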
In short: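 Mesangial cells, 1000/well, 5 h settle at 37 °C; compound 16 h, 37 °C; Caspase-Glo 3/7 reagent 20 min RT; luminescence. Norm.: DMSO = 0%, tamoxifen 100 uM = 100%. AC50, Hill fit.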

[11] = Cellular Toxicity (caspase-3) SK-N-SH (AID 661)
In short: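 Human neuroblastoma SK-N-SH, 1500 cells/well, 5 hr pre-incubation, then compound 16 hr, 37 °C. Caspase-Glo 3/7 reagent, 1 hr RT, luminescence. Norm. to DMSO/10 uM staurosporine; Hill-fit AC50.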

[12] = Cellular Toxicity (caspase-3) H-4-II-E (AID 663);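 also: cells exposed to compound for 16 hr before readout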
In short: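 Luminescence from caspase-cleaved aminoluciferin substrate, read 20 min after reagent addition, reports caspase 3/7 activation in rat H-4-II-E cells after 16 hr compound exposure. Normalized to DMSO (basal) and 100 uM tamoxifen (100%); AC50 from Hill fits.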

[13] = target: Mitogen-activated protein kinase 10 (Mus musculus) (UniProt Q61831); assay: JNK3 AlphaScreen Assay (AID 530; active = well fitted curve in either direction with a large enough effect, not every such curve was filed as active;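 also: kinase came from lysate of stimulated human HepG2 cells; signal reports phosphorylation of biotinylated GST-cJun 1-79 at Ser73 with 10 µM ATP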)
In short: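 Inhibitors reduce antibody binding to phosphorylated biotin-cJun, lowering AlphaScreen luminescence. Lysates from HepG2 cells pre-activated by IL-1beta plus TNF-alpha supplied JNK3; compounds were titrated.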

[14] = Cell Viability - N2a (AID 540); conditions: N2a mouse neuroblastoma cell viability; activity change, negative = cytotoxicity: at 92.2 µM (top of the series); also: nearly all actives have a fitted effect of over 45% in size
In short: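 Luminescent ATP signal (CellTiter-Glo, 20 min at room temperature) served as the viability read-out after N2a cells were treated with compounds for 40 hours at 37 °C. Concentration-response data were fitted to the Hill equation for AC50.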

[15] = Cell Viability - H-4-II-E (AID 543); also: nearly all actives have a fitted effect of over 35% in size
In short: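 Luminescent ATP signal (CellTiter-Glo) served as the viability read-out, with cytotoxicity seen as a concentration-dependent ATP drop. Cells were treated for 40 hours in complete medium. AC50 values derive from Hill-equation modelling.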

[16] = Cell Viability - SH-SY5Y (AID 544); also: nearly all actives have a fitted effect of over 55% in size; also: potency is read from the fitted curve at half-maximal effect
In short: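 Luminescent ATP read-out (CellTiter-Glo) measures loss of viable SH-SY5Y neuroblastoma cells after 40 hr compound exposure at 37 °C. AC50 values derive from standard Hill modelling of qHTS concentration-response data.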

[17] = Cell Viability - Renal Proximal Tubule (AID 545); also: nearly all actives have a fitted effect of over 40% in size
In short: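 Primary rat renal proximal tubule cells (1000/well) were treated with compounds for 40 hr at 37 °C in complete medium. Intracellular ATP was measured by CellTiter-Glo luminescence, and AC50 values came from Hill-equation fits of concentration-response data.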

[18] = target: Glucocorticoid receptor (Homo sapiens) (UniProt P04150); assay: GR-GFP Redistribution (AID 450;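 active = compounds whose dose series gives a full or clear partial fitted curve of increased nuclear translocation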; also: potency is read from the fitted curve at half-maximal effect); conditions: U2OS GR-GFP nuclear translocation, laser cytometry, 2 h
Chain of Glucocorticoid receptor (Homo sapiens) (P04150 whole entry, looked up, the tested form may be a part): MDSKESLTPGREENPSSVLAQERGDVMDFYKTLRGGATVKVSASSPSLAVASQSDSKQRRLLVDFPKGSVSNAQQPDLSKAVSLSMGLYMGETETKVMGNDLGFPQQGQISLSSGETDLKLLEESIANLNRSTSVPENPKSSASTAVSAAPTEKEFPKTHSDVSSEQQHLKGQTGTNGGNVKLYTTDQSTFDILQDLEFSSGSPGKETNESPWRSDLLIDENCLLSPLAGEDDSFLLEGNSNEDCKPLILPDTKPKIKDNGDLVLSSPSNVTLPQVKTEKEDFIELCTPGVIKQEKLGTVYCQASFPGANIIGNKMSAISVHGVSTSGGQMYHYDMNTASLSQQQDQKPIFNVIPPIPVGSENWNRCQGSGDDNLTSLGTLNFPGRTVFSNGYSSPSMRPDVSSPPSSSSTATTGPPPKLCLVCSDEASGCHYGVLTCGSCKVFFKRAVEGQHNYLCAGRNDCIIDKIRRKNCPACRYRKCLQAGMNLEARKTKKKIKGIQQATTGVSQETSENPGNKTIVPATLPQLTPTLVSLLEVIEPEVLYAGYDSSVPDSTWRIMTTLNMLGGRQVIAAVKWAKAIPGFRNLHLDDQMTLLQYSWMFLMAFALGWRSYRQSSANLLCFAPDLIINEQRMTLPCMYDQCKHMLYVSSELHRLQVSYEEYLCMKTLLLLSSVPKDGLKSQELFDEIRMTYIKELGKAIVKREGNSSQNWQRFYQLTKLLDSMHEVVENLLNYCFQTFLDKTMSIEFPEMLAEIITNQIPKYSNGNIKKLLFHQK

[19] = target: Glucocorticoid receptor (Homo sapiens) (UniProt P04150); assay: GR-EFC Redistribution (AID 451; calls by dose curve; also: potency is read from the fitted curve at half-maximal effect); conditions: CHO-K1 GR-EFC translocation, beta-gal luminescence, 2 h
In short: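 CHO-K1 cells stably expressing nuclear-localized β-gal enzyme acceptor and GR fused C-terminally to the enzyme donor fragment; ligand-driven nuclear translocation restores β-gal by complementation. Compounds titrated up to 46 uM final, 2 h at 37 °C; luminescence read.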

[20] = target: 3',5'-cyclic-AMP phosphodiesterase 4B (Homo sapiens) (UniProt Q07343); assay: qHTS Assay for Inhibitors of PDE-IV (AID 607; active = well fitted activation curve with a large enough effect in the main read-out, with a control signal flat, not every such curve was filed as active)
Chain of 3',5'-cyclic-AMP phosphodiesterase 4B (Homo sapiens) (Q07343 whole entry, looked up): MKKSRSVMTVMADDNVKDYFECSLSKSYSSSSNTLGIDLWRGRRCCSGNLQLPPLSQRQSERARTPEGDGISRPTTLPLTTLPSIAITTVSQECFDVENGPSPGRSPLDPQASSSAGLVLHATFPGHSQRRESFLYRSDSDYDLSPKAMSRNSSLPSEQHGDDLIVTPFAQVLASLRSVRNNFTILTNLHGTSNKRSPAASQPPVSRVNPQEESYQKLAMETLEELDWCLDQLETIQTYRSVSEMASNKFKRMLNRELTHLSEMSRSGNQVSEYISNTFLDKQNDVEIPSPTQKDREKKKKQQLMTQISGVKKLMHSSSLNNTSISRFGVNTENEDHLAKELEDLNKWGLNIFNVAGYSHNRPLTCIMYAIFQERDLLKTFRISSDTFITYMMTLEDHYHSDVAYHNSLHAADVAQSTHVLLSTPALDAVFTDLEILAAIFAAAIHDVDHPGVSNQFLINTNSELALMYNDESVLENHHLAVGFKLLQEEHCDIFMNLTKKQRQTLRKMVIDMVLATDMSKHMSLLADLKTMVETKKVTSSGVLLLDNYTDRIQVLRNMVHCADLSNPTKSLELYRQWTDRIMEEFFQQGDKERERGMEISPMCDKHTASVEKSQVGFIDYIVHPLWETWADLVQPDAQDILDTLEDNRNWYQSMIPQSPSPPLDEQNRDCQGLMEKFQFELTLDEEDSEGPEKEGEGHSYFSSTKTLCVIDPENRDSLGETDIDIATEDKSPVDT
In short: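 The readout is membrane depolarisation from a cAMP-sensing CNG channel, detected with a potential dye at ex 535/em 590. Cells were HEK293-derived (endogenous PDE-IV) at 1000 cells/well, titrated up to 22.9 uM final.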

Structure (SMILES) | Potency [1] | Potency [2] | Potency [3] | outcome [4] | outcome [5] | outcome [6] | outcome [7] | outcome [8] | outcome [9] | outcome [10] | outcome [11] | outcome [12] | outcome [13] | activity change, negative = cytotoxicity [14] | Potency [15] | Potency [16] | Potency [17] | Potency [18] [µM] | Potency [19] [µM] | Potency [20]
COc1ccc(C(c2ccc(OC)cc2)C(Cl)(Cl)Cl)cc1 | inactive | inactive | inactive | inactive | inactive | inactive | inactive | inactive | inactive | inactive | inactive | inactive | – | – | – | – | – | – | – | –
Nc1ccc([N+](=O)[O-])cc1 | inactive | inactive | inactive | inactive | inactive | inactive | inactive | inactive | inactive | inactive | inactive | inactive | inactive | 0.412% | inactive | inactive | inactive | – | – | –
O=C(O)C(Cl)Cl | inactive | inactive | inactive | inactive | inactive | inactive | inactive | inactive | inactive | inactive | inactive | inactive | inactive | 2.37% | inactive | inactive | inactive | – | – | –
O=S(=O)(c1ccc(Cl)cc1)c1ccc(Cl)cc1 | – | inactive | inactive | inactive | inactive | inactive | inactive | inactive | inactive | inactive | inactive | inactive | – | -29.1% | inactive | inactive | inactive | – | – | –
Cc1c(C(=O)c2cccc3ccccc23)c2cccc3c2n1[C@H](CN1CCOCC1)CO3 | – | – | – | – | – | – | – | – | – | – | – | – | inactive | – | – | – | – | > 46 | > 46 | inactive
CCOP(=O)(NC(C)C)Oc1ccc(SC)c(C)c1 (stereo unspecified) | – | inactive | inactive | inactive | inactive | inactive | inactive | inactive | inactive | inactive | inactive | inactive | inactive | -29.1% | inactive | 12.6 µM (active) | inactive | – | – | –
Cc1cc(O)ccc1Cl | inactive | inactive | inactive | inactive | inactive | inactive | inactive | inactive | inactive | inactive | inactive | inactive | inactive | -7.18% | inactive | inactive | inactive | – | – | –
O=C(O)COc1ccccc1 | inactive | inactive | inactive | inactive | inactive | inactive | inactive | inactive | inactive | inactive | inactive | inactive | inactive | -9.54% | inactive | inactive | inactive | – | – | –
COc1ccc2c(c[n+](C)c3c4cc5c(cc4ccc23)OCO5)c1OC | – | – | – | – | – | – | – | – | – | – | – | – | inactive | – | – | – | – | – | > 46 | inactive
OCCCBr | inactive | inactive | inactive | inactive | inactive | inactive | inactive | inactive | inactive | inactive | inactive | inactive | inactive | 9.77% | inactive | inactive | inactive | – | – | –
O=[N+]([O-])c1cc([N+](=O)[O-])c2ccccc2c1 | inactive | inactive | inactive | inactive | inactive | inactive | inactive | inactive | inactive | inactive | inactive | inactive | – | -22.1% | – | inactive | inactive | – | – | –
CN(C)[C@@H]1C(=O)C(C(N)=O)=C(O)[C@@]2(O)C(=O)C3=C(O)c4c(O)cccc4[C@@](C)(O)[C@H]3[C@H](O)[C@@H]12 | inactive | inactive | inactive | inactive | inactive | inactive | inactive | inactive | inactive | inactive | inactive | inactive | inactive | 0.531% | inactive | inactive | inactive | – | – | –
C[C@]12N[C@H](Cc3ccccc31)c1ccccc12 | – | – | – | – | – | – | – | – | – | – | – | – | inactive | – | – | – | – | – | – | inactive
CCCCC(CC)COC(=O)c1ccccc1C(=O)OCC(CC)CCCC (stereo unspecified) | – | inactive | inactive | inactive | inactive | inactive | inactive | inactive | inactive | inactive | inactive | inactive | – | -29.3% | inactive | inactive | inactive | – | – | –
CCCN1CCO[C@@H]2c3cc(O)ccc3OC[C@@H]21 | – | – | – | – | – | – | – | – | – | – | – | – | inactive | – | – | – | – | – | > 46 | inactive
C1CCC(NC2CCCCC2)CC1 | inactive | inactive | inactive | inactive | inactive | inactive | inactive | inactive | inactive | inactive | inactive | inactive | inactive | 3.55% and 8.48% | inactive | inactive | inactive | – | – | –
Nc1ccc(Cl)cc1 | inactive | inactive | inactive | inactive | inactive | inactive | inactive | inactive | inactive | inactive | inactive | inactive | inactive | -1.41% | inactive | inactive | inactive | – | – | –
